Laboratory results published in paper PMC7862700, “An all-to-all approach to the identification of sequence-specific readers for epigenetic DNA modifications on cytosine”.

Assays:
Test in all cases: DAPPL (digital affinity profiling via proximity ligation, sequencing); 10 mM Tris-HCl pH 7.5, 50 mM NaCl, 1 mM DTT, 4% glycerol, room temperature, 30 min; GST-TFs on glutathione beads, 16-mer random dsDNA library, 0.1% formaldehyde crosslink after washing; high values mean tight binding
[1] = biological target: T1, FEV (Homo sapiens, UniProt Q99581 1-238); settings: protein: recombinant; tags: N-terminal GST; dsDNA, one strand shown
T1 sequence: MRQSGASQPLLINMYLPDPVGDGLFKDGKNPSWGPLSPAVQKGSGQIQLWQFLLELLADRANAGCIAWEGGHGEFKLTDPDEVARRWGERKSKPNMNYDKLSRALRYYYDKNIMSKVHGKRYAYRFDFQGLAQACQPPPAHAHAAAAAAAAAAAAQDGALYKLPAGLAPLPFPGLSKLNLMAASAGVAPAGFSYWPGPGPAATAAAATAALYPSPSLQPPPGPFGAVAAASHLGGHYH
Outline: (§1)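 In yeast, human transcription factors were expressed with a GST fusion, then pulled down on glutathione beads and given DNA barcodes. Pooled with a tag-only sample, they were exposed to 200 nmole of a 16-mer random double-stranded DNA library (Tris/NaCl/DTT/glycerol buffer, room temperature, 30 min), washed, crosslinked with 0.1% formaldehyde, proximity-ligated using BsaI/T4 ligase for 1 h at 37 °C, PCR-amplified and read on an Illumina NextSeq500. Each hexamer's frequency of reads for a factor, divided by the matching frequency for the tag-only sample, gives the binding signal.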

[2] = biological target: ETV5 (Homo sapiens, UniProt P41161 1-510); settings: protein: recombinant; tags: N-terminal GST; dsDNA, one strand shown
Outline: as §1

[3] = biological target: HSF1 (Homo sapiens, UniProt Q00613 1-529); settings: protein: recombinant; tags: N-terminal GST; chain copies: 3; dsDNA, one strand shown
Outline: as §1

[4] = biological target: T2, SPIC (Homo sapiens, UniProt Q8N5J4 1-248); settings: protein: recombinant; tags: N-terminal GST; dsDNA, one strand shown
T2 sequence: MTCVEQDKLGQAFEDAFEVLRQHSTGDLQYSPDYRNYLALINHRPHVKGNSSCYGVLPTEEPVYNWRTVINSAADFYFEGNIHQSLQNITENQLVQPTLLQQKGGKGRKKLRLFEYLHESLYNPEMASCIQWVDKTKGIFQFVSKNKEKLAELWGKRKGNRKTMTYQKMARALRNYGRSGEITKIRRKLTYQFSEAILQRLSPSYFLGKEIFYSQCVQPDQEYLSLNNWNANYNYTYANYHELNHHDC
Outline: as §1

[5] = biological target: ELF4 (Homo sapiens, UniProt Q99607 1-663); settings: protein: recombinant; tags: N-terminal GST; dsDNA, one strand shown
Outline: as §1

[6] = biological target: T3, ELK4 (Homo sapiens, UniProt P28324-2 1-405); settings: protein: recombinant; tags: N-terminal GST; dsDNA, one strand shown
T3 sequence: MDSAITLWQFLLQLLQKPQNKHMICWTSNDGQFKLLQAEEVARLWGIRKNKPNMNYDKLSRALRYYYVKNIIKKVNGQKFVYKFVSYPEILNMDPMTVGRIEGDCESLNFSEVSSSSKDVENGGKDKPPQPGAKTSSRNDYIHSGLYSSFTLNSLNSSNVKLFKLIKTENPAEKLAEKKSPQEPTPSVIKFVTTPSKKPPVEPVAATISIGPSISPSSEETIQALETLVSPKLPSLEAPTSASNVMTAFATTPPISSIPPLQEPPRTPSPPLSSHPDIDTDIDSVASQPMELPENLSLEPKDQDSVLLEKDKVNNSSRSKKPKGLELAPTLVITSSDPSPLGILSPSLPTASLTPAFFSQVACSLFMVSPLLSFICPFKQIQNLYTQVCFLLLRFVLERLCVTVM
Outline: as §1

[7] = biological target: T4, ETV2 (Homo sapiens, UniProt O00321 1-342); settings: protein: recombinant; tags: N-terminal GST; dsDNA, one strand shown
T4 sequence: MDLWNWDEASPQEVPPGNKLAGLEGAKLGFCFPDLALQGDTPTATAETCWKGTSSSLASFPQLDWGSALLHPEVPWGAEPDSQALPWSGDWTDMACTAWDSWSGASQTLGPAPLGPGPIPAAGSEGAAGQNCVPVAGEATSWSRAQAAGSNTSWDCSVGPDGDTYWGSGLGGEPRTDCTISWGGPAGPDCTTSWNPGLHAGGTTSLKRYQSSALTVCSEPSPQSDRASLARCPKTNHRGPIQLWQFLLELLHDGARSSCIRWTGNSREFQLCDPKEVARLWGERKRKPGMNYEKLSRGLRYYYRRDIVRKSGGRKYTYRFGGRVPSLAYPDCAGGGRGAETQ
Outline: as §1

[8] = biological target: T5, ELF3 (Homo sapiens, UniProt P78545 1-371); settings: protein: recombinant; tags: N-terminal GST; dsDNA, one strand shown
T5 sequence: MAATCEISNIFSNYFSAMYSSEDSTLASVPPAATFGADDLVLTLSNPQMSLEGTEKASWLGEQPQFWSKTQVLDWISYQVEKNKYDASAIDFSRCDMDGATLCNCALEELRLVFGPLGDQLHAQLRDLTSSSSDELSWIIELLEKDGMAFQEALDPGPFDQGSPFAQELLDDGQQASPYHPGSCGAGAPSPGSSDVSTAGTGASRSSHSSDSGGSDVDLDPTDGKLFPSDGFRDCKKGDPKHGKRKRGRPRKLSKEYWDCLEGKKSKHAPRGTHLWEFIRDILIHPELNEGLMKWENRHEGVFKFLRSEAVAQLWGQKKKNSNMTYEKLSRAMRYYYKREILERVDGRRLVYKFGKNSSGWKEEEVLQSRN
Outline: as §1

[9] = biological target: CRX (Homo sapiens, UniProt O43186 1-299); settings: protein: recombinant; tags: N-terminal GST; dsDNA, one strand shown
Outline: as §1

[10] = biological target: ETV1 (Homo sapiens, UniProt P50549 1-477); settings: protein: recombinant; tags: N-terminal GST; dsDNA, one strand shown
Outline: as §1

[11] = biological target: T6, ERF (Homo sapiens, UniProt P50548 1-548); settings: protein: recombinant; tags: N-terminal GST; dsDNA, one strand shown
T6 sequence: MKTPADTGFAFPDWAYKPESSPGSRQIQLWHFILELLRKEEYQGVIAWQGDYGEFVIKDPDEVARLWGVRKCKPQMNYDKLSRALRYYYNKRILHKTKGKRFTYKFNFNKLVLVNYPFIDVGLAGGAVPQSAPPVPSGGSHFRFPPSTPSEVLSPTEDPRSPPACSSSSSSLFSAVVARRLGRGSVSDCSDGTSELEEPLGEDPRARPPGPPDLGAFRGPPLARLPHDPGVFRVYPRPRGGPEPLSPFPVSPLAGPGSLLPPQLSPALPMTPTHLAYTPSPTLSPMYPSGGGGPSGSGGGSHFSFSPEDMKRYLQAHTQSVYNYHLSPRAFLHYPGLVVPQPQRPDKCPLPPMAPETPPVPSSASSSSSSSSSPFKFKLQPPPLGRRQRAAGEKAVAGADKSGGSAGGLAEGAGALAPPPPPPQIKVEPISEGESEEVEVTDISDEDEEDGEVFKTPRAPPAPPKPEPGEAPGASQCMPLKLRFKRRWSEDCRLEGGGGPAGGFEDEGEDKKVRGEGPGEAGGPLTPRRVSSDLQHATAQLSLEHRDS
Outline: as §1

[12] = biological target: T7, ETV3L (Homo sapiens, UniProt Q6ZN32 1-361); settings: protein: recombinant; tags: N-terminal GST; dsDNA, one strand shown
T7 sequence: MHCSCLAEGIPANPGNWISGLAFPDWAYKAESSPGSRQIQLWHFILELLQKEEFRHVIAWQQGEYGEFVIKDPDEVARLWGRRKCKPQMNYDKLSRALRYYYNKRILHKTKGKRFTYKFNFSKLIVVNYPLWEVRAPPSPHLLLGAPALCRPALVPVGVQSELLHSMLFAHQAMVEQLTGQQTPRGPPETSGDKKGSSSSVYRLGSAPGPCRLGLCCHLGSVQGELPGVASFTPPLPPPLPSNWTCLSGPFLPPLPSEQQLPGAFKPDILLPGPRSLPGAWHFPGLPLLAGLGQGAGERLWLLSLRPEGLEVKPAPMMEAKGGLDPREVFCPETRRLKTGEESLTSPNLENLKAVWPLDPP
Outline: as §1

[13] = biological target: T8, ETS2 (Homo sapiens, UniProt P15036 1-469); settings: protein: recombinant; tags: N-terminal GST; dsDNA, one strand shown
T8 sequence: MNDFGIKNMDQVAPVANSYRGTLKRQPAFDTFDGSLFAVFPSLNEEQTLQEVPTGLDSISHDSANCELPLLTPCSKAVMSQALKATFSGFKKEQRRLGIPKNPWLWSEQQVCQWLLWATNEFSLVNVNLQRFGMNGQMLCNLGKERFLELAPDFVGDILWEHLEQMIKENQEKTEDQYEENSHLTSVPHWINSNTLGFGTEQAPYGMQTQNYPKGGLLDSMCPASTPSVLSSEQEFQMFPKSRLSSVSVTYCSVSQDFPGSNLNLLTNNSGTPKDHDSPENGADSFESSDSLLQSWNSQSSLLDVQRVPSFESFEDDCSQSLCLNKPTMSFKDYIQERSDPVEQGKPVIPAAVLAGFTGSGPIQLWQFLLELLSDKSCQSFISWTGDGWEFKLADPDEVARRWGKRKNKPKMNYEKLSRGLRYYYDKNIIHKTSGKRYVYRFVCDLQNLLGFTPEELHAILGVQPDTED
Outline: as §1

[14] = biological target: T9, SPDEF (Homo sapiens, UniProt O95238 1-335); settings: protein: recombinant; tags: N-terminal GST; dsDNA, one strand shown
T9 sequence: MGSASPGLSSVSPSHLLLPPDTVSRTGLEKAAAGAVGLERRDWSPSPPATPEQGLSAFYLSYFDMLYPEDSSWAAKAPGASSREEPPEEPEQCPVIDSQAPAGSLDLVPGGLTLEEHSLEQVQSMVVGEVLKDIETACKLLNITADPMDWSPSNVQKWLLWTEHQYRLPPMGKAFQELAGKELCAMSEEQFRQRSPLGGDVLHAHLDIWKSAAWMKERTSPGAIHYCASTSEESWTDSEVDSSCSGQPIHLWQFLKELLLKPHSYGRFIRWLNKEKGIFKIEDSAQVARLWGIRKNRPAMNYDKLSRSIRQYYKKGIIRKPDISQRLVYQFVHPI
Outline: as §1

[15] = biological target: T10, ETV7 (Homo sapiens, UniProt Q9Y603 1-341); settings: protein: recombinant; tags: N-terminal GST; dsDNA, one strand shown
T10 sequence: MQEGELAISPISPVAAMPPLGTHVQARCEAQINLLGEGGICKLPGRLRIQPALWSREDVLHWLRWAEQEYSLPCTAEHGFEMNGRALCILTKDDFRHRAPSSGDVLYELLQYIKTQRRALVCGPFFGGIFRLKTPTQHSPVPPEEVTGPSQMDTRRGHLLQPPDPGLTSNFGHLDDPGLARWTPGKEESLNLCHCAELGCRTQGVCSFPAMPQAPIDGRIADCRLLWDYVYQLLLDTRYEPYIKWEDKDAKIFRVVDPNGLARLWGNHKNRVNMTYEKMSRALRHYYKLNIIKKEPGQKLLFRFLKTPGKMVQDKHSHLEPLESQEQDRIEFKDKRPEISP
Outline: as §1

[16] = biological target: T11, ELF5 (Homo sapiens, UniProt Q9UKW6-2 1-255); settings: protein: recombinant; tags: N-terminal GST; dsDNA, one strand shown
T11 sequence: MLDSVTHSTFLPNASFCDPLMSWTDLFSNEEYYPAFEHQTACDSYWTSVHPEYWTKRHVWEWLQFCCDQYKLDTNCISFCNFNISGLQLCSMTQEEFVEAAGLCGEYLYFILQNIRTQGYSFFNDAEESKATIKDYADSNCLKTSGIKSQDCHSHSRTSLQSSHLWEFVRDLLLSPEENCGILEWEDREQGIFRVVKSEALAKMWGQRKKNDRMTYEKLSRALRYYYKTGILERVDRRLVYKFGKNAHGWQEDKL
Outline: as §1

[17] = biological target: T12, ETV3 (Homo sapiens, UniProt P41162-2 1-143); settings: protein: recombinant; tags: N-terminal GST; dsDNA, one strand shown
T12 sequence: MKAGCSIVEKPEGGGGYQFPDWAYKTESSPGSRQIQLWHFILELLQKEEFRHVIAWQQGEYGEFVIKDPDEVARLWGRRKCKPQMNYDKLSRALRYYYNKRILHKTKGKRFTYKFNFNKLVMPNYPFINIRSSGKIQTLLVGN
Outline: as §1

[18] = biological target: ETV6 (Homo sapiens, UniProt P41212 1-452); settings: protein: recombinant; tags: N-terminal GST; dsDNA, one strand shown
Outline: as §1

Chain of HSF1 (Q00613 whole entry): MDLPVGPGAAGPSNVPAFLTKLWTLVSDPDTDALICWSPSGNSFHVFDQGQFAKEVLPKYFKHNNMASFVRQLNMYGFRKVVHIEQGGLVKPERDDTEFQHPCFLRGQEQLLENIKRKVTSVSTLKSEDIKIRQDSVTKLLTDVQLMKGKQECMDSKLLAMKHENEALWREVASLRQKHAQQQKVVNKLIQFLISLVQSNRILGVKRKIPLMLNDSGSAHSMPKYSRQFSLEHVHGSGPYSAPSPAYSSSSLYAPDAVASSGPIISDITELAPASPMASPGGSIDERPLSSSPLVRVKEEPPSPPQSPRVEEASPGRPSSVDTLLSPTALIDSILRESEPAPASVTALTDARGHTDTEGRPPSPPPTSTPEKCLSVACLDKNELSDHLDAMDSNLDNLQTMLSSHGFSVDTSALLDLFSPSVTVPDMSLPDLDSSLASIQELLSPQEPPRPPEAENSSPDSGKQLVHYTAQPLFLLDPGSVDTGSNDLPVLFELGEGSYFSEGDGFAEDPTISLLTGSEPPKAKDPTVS
Chain of ETV1 (P50549 whole entry): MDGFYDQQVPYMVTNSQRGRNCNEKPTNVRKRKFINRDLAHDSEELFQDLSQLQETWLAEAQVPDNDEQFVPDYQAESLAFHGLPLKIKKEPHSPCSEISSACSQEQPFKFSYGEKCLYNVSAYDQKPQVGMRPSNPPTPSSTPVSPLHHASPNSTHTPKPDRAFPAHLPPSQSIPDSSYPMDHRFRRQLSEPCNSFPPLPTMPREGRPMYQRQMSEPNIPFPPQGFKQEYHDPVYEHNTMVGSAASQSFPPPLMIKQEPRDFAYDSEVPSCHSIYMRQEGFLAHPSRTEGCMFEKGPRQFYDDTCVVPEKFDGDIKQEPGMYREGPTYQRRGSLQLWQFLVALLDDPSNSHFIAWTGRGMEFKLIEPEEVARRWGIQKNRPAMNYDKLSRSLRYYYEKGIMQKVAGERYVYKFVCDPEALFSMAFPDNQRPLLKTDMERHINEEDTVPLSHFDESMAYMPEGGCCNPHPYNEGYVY
Chain of ETV5 (P41161 whole entry): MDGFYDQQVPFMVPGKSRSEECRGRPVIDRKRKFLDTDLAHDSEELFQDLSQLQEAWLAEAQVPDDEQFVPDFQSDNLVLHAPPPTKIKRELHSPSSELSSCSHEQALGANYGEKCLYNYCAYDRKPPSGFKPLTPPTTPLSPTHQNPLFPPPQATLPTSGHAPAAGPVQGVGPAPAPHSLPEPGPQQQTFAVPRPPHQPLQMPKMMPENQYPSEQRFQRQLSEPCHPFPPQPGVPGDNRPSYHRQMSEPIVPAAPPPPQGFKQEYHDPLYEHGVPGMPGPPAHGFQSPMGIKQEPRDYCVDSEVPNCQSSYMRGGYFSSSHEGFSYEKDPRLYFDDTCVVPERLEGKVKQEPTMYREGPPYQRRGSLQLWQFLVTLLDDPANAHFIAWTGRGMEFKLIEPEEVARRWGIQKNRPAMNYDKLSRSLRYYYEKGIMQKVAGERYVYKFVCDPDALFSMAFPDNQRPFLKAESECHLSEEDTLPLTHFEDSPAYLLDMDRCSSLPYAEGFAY
Chain of CRX (O43186 whole entry): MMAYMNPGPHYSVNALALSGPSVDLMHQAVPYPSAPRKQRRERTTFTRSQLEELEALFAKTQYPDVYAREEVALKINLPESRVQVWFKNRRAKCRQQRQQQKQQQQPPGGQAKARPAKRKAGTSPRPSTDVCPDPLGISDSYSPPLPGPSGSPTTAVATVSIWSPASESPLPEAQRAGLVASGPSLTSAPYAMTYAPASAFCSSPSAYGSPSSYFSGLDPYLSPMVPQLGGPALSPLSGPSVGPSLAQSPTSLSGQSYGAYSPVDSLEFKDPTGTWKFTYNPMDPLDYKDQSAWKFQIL
Chain of ETV6 (P41212 whole entry): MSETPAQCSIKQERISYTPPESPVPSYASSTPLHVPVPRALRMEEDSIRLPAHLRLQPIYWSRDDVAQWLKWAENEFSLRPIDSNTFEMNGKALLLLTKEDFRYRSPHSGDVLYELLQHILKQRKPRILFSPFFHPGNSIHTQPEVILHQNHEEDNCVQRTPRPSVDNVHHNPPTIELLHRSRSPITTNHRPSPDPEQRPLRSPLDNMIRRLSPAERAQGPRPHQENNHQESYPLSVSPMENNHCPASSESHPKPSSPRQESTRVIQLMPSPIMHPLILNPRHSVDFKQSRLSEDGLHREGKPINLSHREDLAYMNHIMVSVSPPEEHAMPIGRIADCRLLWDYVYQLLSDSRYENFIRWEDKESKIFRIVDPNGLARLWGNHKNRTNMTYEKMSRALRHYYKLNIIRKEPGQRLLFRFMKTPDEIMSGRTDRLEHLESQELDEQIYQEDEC
Chain of ELF4 (Q99607 whole entry): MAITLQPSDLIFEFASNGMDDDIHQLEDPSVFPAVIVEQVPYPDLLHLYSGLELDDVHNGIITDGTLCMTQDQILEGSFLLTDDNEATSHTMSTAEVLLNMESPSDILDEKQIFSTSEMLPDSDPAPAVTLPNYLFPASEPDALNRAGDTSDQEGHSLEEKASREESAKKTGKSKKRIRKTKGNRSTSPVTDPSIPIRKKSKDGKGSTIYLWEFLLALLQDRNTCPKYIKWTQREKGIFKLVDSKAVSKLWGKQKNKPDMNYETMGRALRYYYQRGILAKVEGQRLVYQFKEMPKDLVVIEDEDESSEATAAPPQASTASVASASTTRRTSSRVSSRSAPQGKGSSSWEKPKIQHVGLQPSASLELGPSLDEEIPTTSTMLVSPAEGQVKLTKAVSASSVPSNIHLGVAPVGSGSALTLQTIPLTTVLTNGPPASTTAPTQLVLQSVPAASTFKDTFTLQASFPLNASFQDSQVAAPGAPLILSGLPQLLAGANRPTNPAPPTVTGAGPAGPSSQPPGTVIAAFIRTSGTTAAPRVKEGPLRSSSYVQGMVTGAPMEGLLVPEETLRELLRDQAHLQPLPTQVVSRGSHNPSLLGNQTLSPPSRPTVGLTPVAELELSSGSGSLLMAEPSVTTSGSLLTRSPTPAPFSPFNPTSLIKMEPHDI

AAGCAG
binding signal [1]: 1.09 fold enrichment (6-mer frequency, TF over GST control) | binding signal [2]: 1.18 fold enrichment (6-mer frequency, TF over GST control) | binding signal [3]: 1.05 fold enrichment (6-mer frequency, TF over GST control) | binding signal [4]: 1.09 fold enrichment (6-mer frequency, TF over GST control) | binding signal [5]: 1.12 fold enrichment (6-mer frequency, TF over GST control) | binding signal [6]: 1.06 fold enrichment (6-mer frequency, TF over GST control) | binding signal [7]: 1.13 fold enrichment (6-mer frequency, TF over GST control) | binding signal [8]: 1.04 fold enrichment (6-mer frequency, TF over GST control) | binding signal [9]: 1.11 fold enrichment (6-mer frequency, TF over GST control) | binding signal [10]: 1.19 fold enrichment (6-mer frequency, TF over GST control) | binding signal [11]: 1 fold enrichment (6-mer frequency, TF over GST control) | binding signal [12]: 1.04 fold enrichment (6-mer frequency, TF over GST control) | binding signal [13]: 1.14 fold enrichment (6-mer frequency, TF over GST control) | binding signal [14]: 1.13 fold enrichment (6-mer frequency, TF over GST control) | binding signal [15]: 1.14 fold enrichment (6-mer frequency, TF over GST control) | binding signal [16]: 1.19 fold enrichment (6-mer frequency, TF over GST control) | binding signal [17]: 1.1 fold enrichment (6-mer frequency, TF over GST control) | binding signal [18]: 1.11 fold enrichment (6-mer frequency, TF over GST control)
